# Targets with a hit are over-represented here; the source holds about 8,800 in all. About 0.5% of all pairs of compound and target were hits. A number with no mark means an inactive call.
# Tests used:
# Assay in all cases: log2 fold change, soluble protein after heating vs DMSO (PISA); higher = thermal stabilisation; K562 lysate, 10 uM; active = over 0.2 and 3.5 SD of the protein, either way, in both replicates (recomputed)
# erlotinib = compound: C#Cc1cccc(Nc2ncnc3cc(OCCOC)c(OCCOC)cc23)c1 [erlotinib]
# Method in brief: (§1)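 Quantification was by TMTpro 16plex LC-MS/MS with equalised channel sums, applied to the supernatant after 21,000xg for 90 min. Samples were crude K562 extract at 1 mg/mL protein in PBS pH 7.4 with 1 mM MgCl2, treated with 10 μM compound for 30 min, heated for 3 min across 48°C-58°C, pooled and brought to 0.5% NP-40 at 4°C. Values are log-two fold changes in thermal stability relative to solvent controls, from duplicates.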
# [1] = compound: C/C(=N\NC(=O)C1=CC(=CC=C1)S(=O)(=O)N2CCOCC2)/C3=C(C=CC(=C3)Cl)O
# Method in brief: as §1
# [2] = compound: C1=CC(=CC=C1C2=NC3=C(N2)C=C(C=C3)C(=O)N)OC4=CC=C(C=C4)Cl
# Method in brief: as §1
# [3] = compound: C1=CC2=C(C=CC(=C2)/C=C\3/C(=O)NC(=NCC4=CC=CS4)S3)N=C1
# Method in brief: as §1
# [4] = compound: C1=CC2=NC=CN=C2C=C1/C=C/3\C(=O)NC(=O)S3
# Method in brief: as §1
# [5] = compound: C1=CC=C(C=C1)C2=NC(=C(N2)C3=CC=NC=C3)C4=CC(=C(C=C4)Cl)O
# Method in brief: as §1
# [6] = compound: C1=CC=C2C(=C1)C3=NNC4=CC=CC(=C43)C2=O
# Method in brief: as §1
# [7] = compound: C1CCN(C1)C(=O)NC2=CC=CC(=C2)NC3=NC=C(C(=N3)NCCC4=CN=CN4)Br
# Method in brief: as §1
# [8] = compound: C1CN(CCC1(CC2=CC=C(C=C2)Cl)N)C3=NC=NC4=C3C=CN4
# Method in brief: as §1
# IRAK-1-4 Inhibitor I = compound: C1COCCN1CCN2C3=CC=CC=C3N=C2NC(=O)C4=CC(=CC=C4)[N+](=O)[O-] [IRAK-1-4 Inhibitor I]
# Method in brief: as §1
# ibrutinib = compound: C=CC(=O)N1CCC[C@@H](n2nc(-c3ccc(Oc4ccccc4)cc3)c3c(N)ncnc32)C1 [ibrutinib]
# Method in brief: as §1
# [9] = compound: CC(=O)c1cnc2ccc(-c3cc(Cl)c(O)c(Cl)c3)nc2c1N[C@H]1CC[C@H](CN(C)C)CC1
# Method in brief: as §1
# ralimetinib = compound: CC(C)(C)Cn1c(N)nc2ccc(-c3[nH]c(C(C)(C)C)nc3-c3ccc(F)cc3)nc21 [ralimetinib]
# Method in brief: as §1
# [10] = compound: CC(C)(O)CC(=O)NCCn1ccc2ncnc(Nc3ccc(Oc4cccc(C(F)(F)F)c4)c(Cl)c3)c21
# Method in brief: as §1
# [11] = compound: CC(C)C1=C2N=C(C=C(N2N=C1)NCC3=CC=CC=C3)NCCCCCCN
# Method in brief: as §1
# [12] = compound: CC1=C(C(CC(=O)N1)C2=CC=C(C=C2)C(F)(F)F)C(=O)NC3=C(C=C4C(=C3)C=NN4)F
# Method in brief: as §1
# [13] = compound: CC1=C(C2=C(C=C1)C(=O)C3=CC=CC=C3N2CCCN)C
# Method in brief: as §1
# [14] = compound: CC1=C(C=C(C=C1)NC(=O)C2=CC(=CC=C2)C(C)(C)C#N)NC3=CC4=C(C=C3)N=CN(C4=O)C
# Method in brief: as §1
# [15] = compound: CC1=C(C=C(C=C1)NC(=O)C2=CC(=CC=C2)N(C)C)NC(=O)C3=CC=C(C=C3)O
# Method in brief: as §1
# [16] = compound: CC1=CC=C(C=C1)SC2=C3C=C(SC3=CN=C2)C(=O)N
# Method in brief: as §1
# Sequence of UniProt Q6NXT1 (Q6NXT1 whole entry, looked up): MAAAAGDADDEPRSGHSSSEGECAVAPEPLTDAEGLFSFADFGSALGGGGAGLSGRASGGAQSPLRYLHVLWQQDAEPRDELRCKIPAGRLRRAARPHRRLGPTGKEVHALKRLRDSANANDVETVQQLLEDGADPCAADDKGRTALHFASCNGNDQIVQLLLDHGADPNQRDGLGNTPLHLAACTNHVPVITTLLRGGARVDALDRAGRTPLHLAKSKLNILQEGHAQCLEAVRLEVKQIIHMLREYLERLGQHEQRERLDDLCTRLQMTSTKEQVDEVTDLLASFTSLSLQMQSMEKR
# Sequence of UniProt P04114 (P04114 whole entry, looked up): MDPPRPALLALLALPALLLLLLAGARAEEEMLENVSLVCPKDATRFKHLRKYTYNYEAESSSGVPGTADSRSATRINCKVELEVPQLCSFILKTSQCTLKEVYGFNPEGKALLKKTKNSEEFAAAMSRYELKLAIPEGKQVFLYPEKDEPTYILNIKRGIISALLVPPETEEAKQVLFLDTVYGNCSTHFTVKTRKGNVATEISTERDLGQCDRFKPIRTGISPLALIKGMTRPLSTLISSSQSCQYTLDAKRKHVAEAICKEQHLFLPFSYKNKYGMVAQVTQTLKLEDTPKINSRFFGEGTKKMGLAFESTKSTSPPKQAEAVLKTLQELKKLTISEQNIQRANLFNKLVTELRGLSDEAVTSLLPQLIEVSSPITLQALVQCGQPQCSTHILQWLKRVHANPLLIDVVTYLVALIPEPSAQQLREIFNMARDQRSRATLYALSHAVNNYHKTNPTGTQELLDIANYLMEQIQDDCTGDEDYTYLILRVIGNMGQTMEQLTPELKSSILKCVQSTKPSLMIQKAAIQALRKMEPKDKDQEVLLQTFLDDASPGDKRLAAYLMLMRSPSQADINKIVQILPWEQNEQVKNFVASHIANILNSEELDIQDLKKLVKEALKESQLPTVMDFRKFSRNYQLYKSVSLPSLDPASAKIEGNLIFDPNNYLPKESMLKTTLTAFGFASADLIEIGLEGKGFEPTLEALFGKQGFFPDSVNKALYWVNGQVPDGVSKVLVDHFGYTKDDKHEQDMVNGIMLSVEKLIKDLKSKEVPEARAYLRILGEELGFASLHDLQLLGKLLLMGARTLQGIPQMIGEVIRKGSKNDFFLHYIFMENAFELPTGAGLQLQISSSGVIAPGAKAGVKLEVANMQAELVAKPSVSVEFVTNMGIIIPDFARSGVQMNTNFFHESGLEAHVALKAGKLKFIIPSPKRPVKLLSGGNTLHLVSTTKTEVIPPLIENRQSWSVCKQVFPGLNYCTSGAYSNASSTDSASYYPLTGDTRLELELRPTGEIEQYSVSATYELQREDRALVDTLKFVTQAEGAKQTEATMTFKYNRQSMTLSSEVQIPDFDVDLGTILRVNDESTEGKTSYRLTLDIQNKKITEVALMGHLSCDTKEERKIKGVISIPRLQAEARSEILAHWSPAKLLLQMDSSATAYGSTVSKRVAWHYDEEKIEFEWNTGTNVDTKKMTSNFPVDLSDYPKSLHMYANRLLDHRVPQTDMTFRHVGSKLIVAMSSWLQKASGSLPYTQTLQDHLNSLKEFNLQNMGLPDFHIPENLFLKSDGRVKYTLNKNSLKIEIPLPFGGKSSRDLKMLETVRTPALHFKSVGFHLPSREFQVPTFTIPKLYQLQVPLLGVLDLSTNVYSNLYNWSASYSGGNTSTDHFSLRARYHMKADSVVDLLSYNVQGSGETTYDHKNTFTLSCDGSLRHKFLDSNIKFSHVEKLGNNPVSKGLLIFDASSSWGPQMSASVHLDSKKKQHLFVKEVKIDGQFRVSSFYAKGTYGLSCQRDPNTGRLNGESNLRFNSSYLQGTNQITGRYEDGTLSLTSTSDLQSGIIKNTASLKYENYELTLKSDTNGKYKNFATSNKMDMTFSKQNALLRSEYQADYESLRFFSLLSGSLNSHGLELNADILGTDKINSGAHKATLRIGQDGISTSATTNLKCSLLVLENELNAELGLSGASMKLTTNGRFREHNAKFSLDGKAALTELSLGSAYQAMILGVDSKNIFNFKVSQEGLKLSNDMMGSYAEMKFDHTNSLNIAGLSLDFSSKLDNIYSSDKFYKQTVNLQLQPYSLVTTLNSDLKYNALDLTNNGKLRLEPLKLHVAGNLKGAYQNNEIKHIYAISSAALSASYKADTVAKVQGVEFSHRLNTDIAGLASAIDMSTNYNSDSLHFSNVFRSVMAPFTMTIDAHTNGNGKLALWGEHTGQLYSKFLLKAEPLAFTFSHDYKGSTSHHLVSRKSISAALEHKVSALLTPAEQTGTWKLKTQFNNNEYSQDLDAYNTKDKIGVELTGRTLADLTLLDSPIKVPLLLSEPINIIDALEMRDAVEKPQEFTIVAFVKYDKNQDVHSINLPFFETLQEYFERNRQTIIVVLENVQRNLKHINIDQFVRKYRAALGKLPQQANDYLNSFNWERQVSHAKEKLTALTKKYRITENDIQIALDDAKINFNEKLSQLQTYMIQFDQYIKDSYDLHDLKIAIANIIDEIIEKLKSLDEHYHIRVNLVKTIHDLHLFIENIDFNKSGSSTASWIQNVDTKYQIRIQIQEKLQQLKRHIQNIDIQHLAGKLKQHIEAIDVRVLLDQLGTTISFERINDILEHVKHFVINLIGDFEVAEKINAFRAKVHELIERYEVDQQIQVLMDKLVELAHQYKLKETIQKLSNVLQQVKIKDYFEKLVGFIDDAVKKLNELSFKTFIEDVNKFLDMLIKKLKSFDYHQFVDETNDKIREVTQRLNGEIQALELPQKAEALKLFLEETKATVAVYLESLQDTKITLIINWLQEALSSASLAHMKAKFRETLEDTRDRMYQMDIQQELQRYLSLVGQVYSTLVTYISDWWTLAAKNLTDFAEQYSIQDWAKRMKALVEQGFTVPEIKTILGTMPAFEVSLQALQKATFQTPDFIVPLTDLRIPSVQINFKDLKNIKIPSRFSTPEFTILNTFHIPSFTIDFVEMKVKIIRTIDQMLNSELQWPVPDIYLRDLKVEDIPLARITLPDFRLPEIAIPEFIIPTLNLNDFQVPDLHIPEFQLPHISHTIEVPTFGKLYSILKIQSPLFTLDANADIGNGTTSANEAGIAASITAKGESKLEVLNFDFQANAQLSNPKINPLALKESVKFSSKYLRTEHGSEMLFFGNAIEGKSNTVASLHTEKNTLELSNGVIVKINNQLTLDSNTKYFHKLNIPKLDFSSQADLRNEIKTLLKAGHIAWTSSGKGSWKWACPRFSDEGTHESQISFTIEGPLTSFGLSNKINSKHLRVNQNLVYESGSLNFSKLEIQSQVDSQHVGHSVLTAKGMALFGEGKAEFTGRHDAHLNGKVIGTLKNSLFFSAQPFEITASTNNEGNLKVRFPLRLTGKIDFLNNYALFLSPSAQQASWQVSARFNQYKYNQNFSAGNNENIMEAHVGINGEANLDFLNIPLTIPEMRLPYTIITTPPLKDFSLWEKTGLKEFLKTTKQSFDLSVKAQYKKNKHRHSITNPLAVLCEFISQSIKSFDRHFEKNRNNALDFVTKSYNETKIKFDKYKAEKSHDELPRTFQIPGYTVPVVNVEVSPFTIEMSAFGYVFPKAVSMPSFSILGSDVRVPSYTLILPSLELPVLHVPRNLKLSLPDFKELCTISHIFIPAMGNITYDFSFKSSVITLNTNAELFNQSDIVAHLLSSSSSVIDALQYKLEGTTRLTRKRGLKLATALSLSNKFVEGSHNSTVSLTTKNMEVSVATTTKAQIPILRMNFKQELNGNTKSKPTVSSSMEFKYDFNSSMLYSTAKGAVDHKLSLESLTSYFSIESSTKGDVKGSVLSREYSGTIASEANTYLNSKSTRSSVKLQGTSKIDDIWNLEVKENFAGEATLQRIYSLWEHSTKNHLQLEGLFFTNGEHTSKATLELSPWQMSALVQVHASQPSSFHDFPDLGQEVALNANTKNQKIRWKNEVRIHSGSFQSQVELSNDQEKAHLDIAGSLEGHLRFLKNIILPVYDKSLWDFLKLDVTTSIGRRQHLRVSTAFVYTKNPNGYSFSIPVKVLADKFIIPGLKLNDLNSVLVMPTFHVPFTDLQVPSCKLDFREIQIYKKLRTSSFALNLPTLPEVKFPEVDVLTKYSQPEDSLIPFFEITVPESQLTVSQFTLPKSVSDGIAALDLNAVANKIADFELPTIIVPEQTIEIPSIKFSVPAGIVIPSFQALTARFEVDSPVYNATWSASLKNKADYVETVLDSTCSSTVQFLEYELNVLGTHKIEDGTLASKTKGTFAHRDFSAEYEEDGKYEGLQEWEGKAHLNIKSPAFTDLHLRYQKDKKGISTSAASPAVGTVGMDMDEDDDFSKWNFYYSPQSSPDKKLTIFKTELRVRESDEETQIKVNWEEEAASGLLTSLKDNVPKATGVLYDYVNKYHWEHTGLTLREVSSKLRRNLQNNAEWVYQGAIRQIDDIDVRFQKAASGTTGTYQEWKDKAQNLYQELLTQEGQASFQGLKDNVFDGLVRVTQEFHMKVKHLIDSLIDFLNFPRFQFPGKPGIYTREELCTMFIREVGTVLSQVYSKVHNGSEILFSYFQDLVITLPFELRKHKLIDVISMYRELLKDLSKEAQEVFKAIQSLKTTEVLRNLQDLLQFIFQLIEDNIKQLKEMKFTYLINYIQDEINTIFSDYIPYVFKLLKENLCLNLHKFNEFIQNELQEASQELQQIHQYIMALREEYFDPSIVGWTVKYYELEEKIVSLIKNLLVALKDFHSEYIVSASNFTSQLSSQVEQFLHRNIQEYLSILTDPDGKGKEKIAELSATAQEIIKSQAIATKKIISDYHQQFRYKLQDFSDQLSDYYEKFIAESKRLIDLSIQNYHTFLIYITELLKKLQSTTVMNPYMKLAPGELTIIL
# Sequence of UniProt P07311 (P07311 whole entry, looked up): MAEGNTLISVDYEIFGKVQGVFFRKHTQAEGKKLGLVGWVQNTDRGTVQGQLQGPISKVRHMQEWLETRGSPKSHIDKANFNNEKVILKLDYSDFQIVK
# Sequence of UniProt P00568 (P00568 whole entry, looked up): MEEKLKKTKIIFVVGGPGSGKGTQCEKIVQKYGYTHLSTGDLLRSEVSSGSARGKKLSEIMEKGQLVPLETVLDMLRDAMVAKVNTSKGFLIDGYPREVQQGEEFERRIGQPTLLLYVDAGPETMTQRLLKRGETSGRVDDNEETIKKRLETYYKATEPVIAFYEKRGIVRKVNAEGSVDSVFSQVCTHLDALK
Target,log2 fold change (erlotinib),log2 fold change [1],log2 fold change [2],log2 fold change [3],log2 fold change [4],log2 fold change [5],log2 fold change [6],log2 fold change [7],log2 fold change [8],log2 fold change (IRAK-1-4 Inhibitor I),log2 fold change (ibrutinib),log2 fold change [9],log2 fold change (ralimetinib),log2 fold change [10],log2 fold change [11],log2 fold change [12],log2 fold change [13],log2 fold change [14],log2 fold change [15],log2 fold change [16]
ACAA1 (UniProt P09110),0.03,-0.455,0.041,0.015,0.03,-0.036,0.016,0.014,-0.024,-0.006,0.046,-0.012,-0.054,-0.003,0,-0.02,-0.016,0.044,0.001,-0.007
AK1 (UniProt P00568),-0.023,0.002,0.014,-0.036,0.002,-0.004,0.047,0.067,-0.003,-0.002,-0.001,0.006,0.006,-0.021,-0.029,-0.008,0.043,-0.024,-0.002,0.009
ACAT1 (UniProt P24752),0.011,0.006,-0.015,0.015,0.017,-0.002,-0.007,-0.028,0.015,0.017,0.002,0.005,0.003,0.002,-0.002,0.001,0.034,-0.013,-0.007,0.015
ALDH1L2 (UniProt Q3SY69),0.005,0.025,0.011,0.037,-0.02,-0.004,-0.064,-0.018,0.024,-0.011,0.033,0.034,0.024,-0.038,0.006,0.029,-0.022,-0.028,-0.006,0.016
ADK (UniProt P55263),0.219,-0.024,-0.028,0.132,-0.079,0.047,0.011,-0.049,0.026,0.063,-0.028,0.107,0.313,-0.027,-0.05,-0.073,-0.059,-0.007,-0.008,-0.005
ALDH1A1 (UniProt P00352),-0.048,0.044,-0.054,0.048,0.008,-0.033,0.132,0.027,0.012,-0.029,0.092,0.019,0.037,0.037,-0.029,0,0.26 (active),-0.005,0.028,0.011
AHCYL1 (UniProt O43865),-0.015,0.018,-0.034,-0.009,-0.006,0.008,-0.073,-0.024,0.009,0.007,0.014,-0.02,-0.004,0.022,0.003,0.016,-0.065,-0.028,0.009,0.021
ALDH18A1 (UniProt P54886),0.029,-0.039,-0.017,0.02,-0.015,-0.016,-0.025,-0.022,0.001,-0.006,0.006,0.007,0.021,-0.015,-0.001,-0.02,0.001,0.022,0.016,-0.018
ASB6 (UniProt Q9NWX5),0.038,-0.311,0.04,-0.094,-0.005,0.06,0.092,-0.053,0.327,0.002,-0.04,-0.087,0.027,-0.013,0.001,-0.13,-0.007,0.055,-0.052,0.01
AK2 (UniProt P54819),-0.011,-0.052,0.035,-0.002,0.002,0.016,0.014,-0.008,-0.002,0.005,0.054,-0.022,-0.013,0.027,0.018,-0.018,0.003,-0.018,-0.031,-0.024
AGPS (UniProt O00116),0.033,-0.086,-0.014,0.037,0.019,-0.039,-0.082,-0.034,0.015,0.023,0.01,-0.004,-0.013,-0.07,-0.065,0.012,0.025,-0.177,-0.005,-0.02
ANP32E (UniProt Q9BTT0),0.006,-0.006,0.016,-0.021,0.012,-0.004,-0.065,-0.025,0.011,0.023,0.03,-0.009,-0.015,0.001,0.022,-0.051,-0.072,0.011,-0.065,0.063
APOB (UniProt P04114),-0.028,-0.001,-0.032,-0.029,-0.021,0,-0.055,-0.067,0.015,0.097,-0.025,-0.016,-0.052,-0.195,0.011,-0.02,-0.089,0.063,-0.005,-0.036
ANKRD54 (UniProt Q6NXT1),-0.005,0.01,0.122,-0.036,0.025,0.037,0.02,0.008,-0.035,0.003,-0.054,-0.002,0.063,-0.006,0.044,0.003,0.001,-0.006,0.01,-0.023
ACSL1 (UniProt P33121),0.02,-0.104,-0.153,0.086,0.051,0.025,-0.04,0.009,0.012,0.022,0.009,0.008,-0.004,-0.075,0.01,0.024,0.004,-0.01,0.026,-0.004
ACYP1 (UniProt P07311),-0.032,0.028,-0.007,-0.02,-0.008,-0.017,-0.01,0.024,-0.004,0.013,0.056,0.027,0,-0.024,-0.011,-0.021,0.015,-0.013,-0.024,0.021
